{"source": "PubChem BioAssay (NCATS)", "note": "“And” between values parts separate entries of the source, which are not always exact repeats. Equal entries are not always repeated. Records with an inconclusive call do not appear. The source made the active and inactive calls. Calls follow the shape of the dose curve; as a rule, active = well fitted activation curve with a large enough effect; inconclusive = small, poorly fitted or top-dose-only effect; inactive = no such curve, though single readings can be large or run the other way. Square brackets hold non-standard residues; d marks the D form. Peptide text beside a SMILES is read from it. 2Abz = Nc1ccccc1C(=O)O"}
{"target": "Cellular tumor antigen p53 (Homo sapiens) (UniProt P04637)", "sequence (P04637 whole entry, looked up)": "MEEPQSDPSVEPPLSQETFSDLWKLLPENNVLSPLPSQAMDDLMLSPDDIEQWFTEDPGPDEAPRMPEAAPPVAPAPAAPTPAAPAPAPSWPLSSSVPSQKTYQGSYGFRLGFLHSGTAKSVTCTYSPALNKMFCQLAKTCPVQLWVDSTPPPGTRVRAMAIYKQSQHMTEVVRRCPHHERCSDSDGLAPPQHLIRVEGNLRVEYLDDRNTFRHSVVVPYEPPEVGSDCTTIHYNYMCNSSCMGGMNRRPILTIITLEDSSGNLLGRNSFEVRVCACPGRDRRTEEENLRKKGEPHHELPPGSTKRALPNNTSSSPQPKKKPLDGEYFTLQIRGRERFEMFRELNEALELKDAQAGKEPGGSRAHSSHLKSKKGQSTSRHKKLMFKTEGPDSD", "test": "Primary qHTS for small molecule compounds that upregulate eGFP-tagged delta133p53alpha (in N-terminal) cells. (AID 2060322); also: nearly all actives have a fitted effect of over 75% in size; also: potency is read from the fitted curve at half-maximal effect;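 as to activation: cells pre-induced with doxycycline then dosed without doxycycline; series mostly up to about 56 µM; 0% = DMSO vehicle and 100% = reference activator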", "settings": "NCI-H358 eGFP-delta133p53alpha fluorescence, 24 h; activation: stronger effect = higher value", "from_the_text": "Assay Development and Screening Technology\nNational Center for Advancing Translational Sciences (NCATS),\nNational Institute of Health (NIH), Rockville, Maryland\nCellular senescence (CS) is one of the hallmarks of aging and age-related diseases. Senescent cells are characterized by an irreversible growth arrest, an increase in senescence-associated beta-galactosidase (SA-beta-gal) activity and p16INK4a expression, an activation of the DNA damage response pathways, and the emergence of a senescence-associated secretory phenotype (SASP).\nDelta133p53alpha, a human/primate-specific p53 protein isoform, delays or inhibits the induction of CS and SASP in various types of human cells, including progeria-derived fibroblasts, primary normal astrocytes, and CD8+ T lymphocytes. Induction of delta133p53alpha with small molecule compounds may provide therapeutic opportunities for inhibition of senescence/SASP-associated pathologies in progeria syndromes, astrocyte-mediated neuroprotection in neurodegenerative diseases, and possibly prevention and treatment of a wider range of senescence- and aging-associated diseases.\nHere we report the development and validation of a cell-based quantitative high throughput screening (qHTS) assay in 1,536-well format. This qHTS assay uses the NCI-H358 cell line with doxycycline-inducible expression of enhanced green fluorescent protein (eGFP)-tagged delta133p53alpha, which allows efficient and highly quantitative measurement of the protein levels.\nPROTOCOL TABLE (as described by Inglese J, Shamu CE and Guy RK. 2007)\nSEQUENCE No. (e.g., 1, 2, 3, etc.); […] (e.g., Cells, Incubation, Reagent, etc.); VALUE; DESCRIPTION.\n1; Cells; 4uL; 800 doxycycline treated cells / well in doxycycline-free media, 1536-well black, clear-bottom low base Aurora microplates.\n2; Compounds; 23 nL; Kalypsis pin tool (Wako) equipped with 1536-well pin heads, 5-azacytidine positive control.\n3; Incubation; 24 hr; 37C, 5% CO2; 95% relative humidity.\n4; Aspiration; 1x; BioTek EL406 washer dispenser (Agilent).\n5; Fixing; 3.5% paraformaldehyde, BioTek EL406 washer dispenser (Agilent).\n6; Washing; 1x PBS; BioTek EL406 washer dispenser (Agilent).\n7; Nuclei staining; 1:1000 dilution of Hoechst 33342 (Thermofisher), BioTek EL406 washer dispenser (Agilent).\n8; Incubation; 20 min; in the dark at room temperature.\n9; Washing; 2x, 1x PBS (ThermoFisher), BioTek EL406 washer dispenser (Agilent).\n10; Reagent; 10 uL; 1x PBS per well, sealed with clear adhesive tape.\nNOTES (numbers refer to sequence numbers above).\n1. NCI-H358 cells expressing eGFP-tagged delta133p53alpha were grown in T75 culture flasks and treated with doxycycline for 24h, at 10 ng/ml for eGFP-D133p53a cells (N-terminal cell) and 100 ng/ml for D133p53a-eGFP cells (C-terminal cells). Cells were trypsinized, counted using a Counted 3 Automated Cell Counter (Thermo Fisher), and diluted to a concentration of 200,000 cells/ml. A Multidrop Combi Reagent Dispenser (ThermoFisher) was used to dispense 800 cells/well in […] of doxycycline-free media, into 1536-well black/clear bottom low base plates (AuroraMicroplates).\n2. After plating cells, 23 nl of compound library, DMSO vehicle control or positive control (5-azacytidine) were transferred by Pin Tool (Wako). The plate map layout was the same for each plate: (column 1) non-doxycycline treated cells + DMSO vehicle control; (column 2) doxycycline treated cells + DMSO vehicle control baseline; (column 3) doxycycline treated cells + positive control 57.5 uM final concentration 5-azacytidine; (column 4) doxycycline treated cells + serial dilution of 5-azacytidine, 16-point 1:2 titration spanning 1.8 nM to […] final concentration; (columns 5-48) doxycycline treated cells + titration of library compounds.\n3. Cells were incubated at 37 °C, 5 % CO2, 95% RH with breathable metal lid for 24h.\n4-10. […] After two washes, 10 ul of 1X PBS (Thermo Fisher) was dispensed to each well. Clear adhesive plate seals (VWR) were applied and plates stored at 4 °C.\n11. […]"}
{"smiles": "CN(C)CCN1C(=O)c2cccc3cc(N)cc(c23)C1=O", "Potency": "34.3 µM (active)"}
{"smiles": "O=C1NC(=O)/C(=C/c2ccc(-c3ccc(F)cc3O)o2)S1", "activation": "-29.7% (inactive)"}
{"smiles": "Cc1nc2ccccc2n1Cc1ccc(Cl)cc1", "activation": "-11.7% (inactive)"}
{"smiles": "CCN1CCCC1CN", "note": "(stereo not given)", "activation": "3.35% (inactive)"}
{"smiles": "CCC(C)C1NC(=O)C2CCCN2C(=O)C(C(C)C)NC(=O)c2ccccc2NC(=O)C(Cc2ccc(O)cc2)NC(=O)C(C)NC(=O)C(C(C)O)NC1=O", "note": "(stereo not given) (cyclo([2Abz]VPITAY); configuration not given here)", "activation": "0.763% (inactive)"}
{"smiles": "CC[C@@H](CO)NCCN[C@@H](CC)CO", "activation": "-10% (inactive)"}
{"smiles": "CC1=NN(c2ccccc2)C(=O)C1", "activation": "-3.42% (inactive) and 10.7% (inactive) and -17% (inactive)"}
{"smiles": "CCOC(=O)C1=C(C)NC2=C(C(=O)CC(C)(C)C2)C1c1ccc(-c2ccccc2)cc1", "note": "(stereo not given)", "activation": "5.7% (inactive)"}
{"smiles": "C=C(C)C1Cc2c(ccc3c2OCC(c2ccc(O)cc2O)C3)O1", "note": "(stereo not given)", "activation": "32.1% (inactive)"}
{"smiles": "CCCCC(O)/C=C(C)/C=C/C=C/C(=O)N1CCCC1=O", "note": "(stereo not given)", "activation": "13.4% (inactive)"}
{"smiles": "COC(=O)N(C)c1c(N)nc(-c2nn(Cc3ccccc3F)c3ncccc23)nc1N", "activation": "-15.8% (inactive)"}
{"smiles": "COc1cc(C[C@H]2C(=O)OC[C@@H]2Cc2ccc(OC)c(OC)c2)ccc1O", "activation": "19.6% (inactive)"}
{"smiles": "CC1(C)[C@@H](OC(=O)CCC(=O)O)CC[C@]2(C)[C@H]3C(=O)C=C4[C@@H]5C[C@@](C)(C(=O)O)CC[C@]5(C)CC[C@@]4(C)[C@]3(C)CC[C@@H]12", "activation": "0.565% (inactive)"}
{"smiles": "Cn1nccc1Nc1nccc(-c2ccn([C@H](CO)c3ccc(Cl)c(F)c3)c(=O)c2)n1", "activation": "-22.3% (inactive)"}
{"smiles": "OC[C@@]1(O)CO[C@H](OC[C@H]2O[C@@H](OC(CCCCc3ccc(O)cc3)CCc3ccc(O)cc3)[C@H](O[C@H]3OC[C@](O)(CO)[C@H]3O)[C@@H](O)[C@@H]2O)[C@@H]1O", "note": "(stereo not given in full)", "activation": "-2.29% (inactive)"}
{"smiles": "CC(=O)O[C@@H]1[C@H](OC(C)=O)C[C@@]2(C)C(CC[C@@H](C)[C@]23Cc2c(O)cc4c(c2O3)CN([C@@H](CCC(=O)O)C(=O)O)C4=O)C1(C)C", "note": "(stereo not given in full)", "activation": "-9.92% (inactive)"}
{"smiles": "COc1cc(F)c(C(C)C)cc1-c1ccc(C(F)(F)F)cc1CN1C(=O)OC(c2cc(C(F)(F)F)cc(C(F)(F)F)c2)C1C", "note": "(stereo not given)", "activation": "-6.68% (inactive)"}
{"smiles": "CC(=O)NC(C(=O)OC1CCC(C)(C)C2CC=C3C(=O)OCC3C12C)C(C)C", "note": "(stereo not given)", "activation": "9.16% (inactive)"}
{"smiles": "C[C@@H]1C[C@H](O[C@@H]2O[C@H](CO[C@@H]3OC[C@](O)(CO)[C@H]3O)[C@@H](O)[C@H](O)[C@H]2O)CC(C)(C)[C@H]1/C=C/[C@@H](C)O", "activation": "-29.5% (inactive)"}
{"smiles": "CS(=O)(=O)N1CCc2c(-c3cnc(N)nc3)nc(N3CCOCC3)nc21", "activation": "26% (inactive)"}
{"smiles": "C=C1C(O)C(O)C2(CC3C(C)=CCC4C(C)(C(=O)O)CCCC34C)OC2C1O", "note": "(stereo not given)", "activation": "-22.1% (inactive)"}
{"smiles": "C=C1CC[C@@H]2[C@@](C)(CO[C@@H]3O[C@H](CO)C(O)[C@H](O)C3O)[C@H](O)CC[C@@]2(C)[C@@H]1CC/C(C)=C/CO", "note": "(stereo not given in full)", "activation": "-5.36% (inactive)"}
{"smiles": "Oc1cc(O)cc(/C=C/c2ccc(O)c(O)c2)c1", "activation": "11.9% (inactive)"}
{"smiles": "Cc1nc2cnc3ccc(C#Cc4cccnc4)cc3c2n1-c1ccc(C(C)(C)C#N)cc1", "activation": "35.7% (inactive)"}
{"smiles": "CNS(=O)(=O)c1ccccc1Nc1nc(Nc2ccc(N3CCN(C)CC3)cc2OC)ncc1Cl", "Potency": "21.3 µM (active)"}
{"smiles": "O=C(c1cccc(Cl)c1F)N1CCN(Cc2cccc(Nc3nccs3)n2)CC1", "activation": "23.9% (inactive)"}
{"smiles": "Nc1nc2ccc(OC(F)(F)F)cc2s1", "activation": "-8.55% (inactive) and 47.5% (inactive)"}
{"smiles": "CC(=O)CC1CCC(C(C)C(=O)OCC(O)CO)O1", "note": "(stereo not given)", "activation": "-0.763% (inactive)"}
{"smiles": "C[C@H](O)[C@H](O)/C=C/c1cccc(O)c1CO", "activation": "-15.3% (inactive)"}
{"smiles": "COCCN(C)Cc1ccc2nc3sc(C(=O)N(C)C4CCCCC4)cn3c2c1", "activation": "15.7% (inactive)"}
{"smiles": "CN(C)C(=O)NC1(c2ccccc2)CCN(CCC[C@]2(c3ccc(Cl)c(Cl)c3)CCCN(C(=O)c3ccccc3)C2)CC1", "activation": "13.4% (inactive)"}
{"smiles": "CCC(C)/C=C(C)/C=C/C1=CC2=C(Cl)C(=O)C(C)(OC(C)=O)C(=O)C2=CN1C(CC(=O)O)C(=O)O", "note": "(stereo not given)", "activation": "9.82% (inactive)"}
{"smiles": "CCN1CCC[C@@H]1CNC(=O)c1ccc2c(c1)NC(=O)c1cccc(C)c1S2", "activation": "19.7% (inactive)"}
{"smiles": "CC(C)=CC1C[C@](C)(O)[C@@H]2[C@H]3CCC4[C@@]5(C)CC[C@H](O[C@@H]6OC[C@H](O)[C@H](O[C@@H]7O[C@H](CO[C@@H]8O[C@H](CO)[C@@H](O)[C@H](O)[C@H]8O)[C@@H](O)[C@H](O)[C@H]7O)[C@H]6O[C@@H]6O[C@@H](C)[C@H](O)[C@@H](O)[C@H]6O)C(C)(C)[C@@H]5CC[C@@]4(C)[C@@]34CO[C@@]2(C4)O1", "note": "(stereo not given in full)", "activation": "-4.46% (inactive)"}
{"smiles": "CN1CCC[C@@H]1CCO[C@](C)(c1ccccc1)c1ccc(Cl)cc1", "activation": "26.6% (inactive)"}
{"smiles": "CN1CCC(NC(=O)c2cc(-c3c(O)cc(O)cc3Oc3ccc([N+](=O)[O-])cc3)on2)CC1", "activation": "5.25% (inactive)"}
{"smiles": "C#CCN(C)CCCOc1ccc(Cl)cc1Cl", "activation": "-2.51% (inactive) and -6.18% (inactive)"}
{"smiles": "CC(C)c1ccc2c(c1)C(=O)CC1[C@@](C)(C(=O)O)CCC[C@]21C", "note": "(stereo not given in full)", "activation": "-2.68% (inactive)"}
{"smiles": "C[C@H](NC(=O)CCc1nc2ccccc2c(=O)[nH]1)c1ccccc1", "activation": "1% (inactive)"}
{"smiles": "O=c1nc(-c2ccccn2)sc2ccccc12", "activation": "-10.5% (inactive)"}
